# Data reported in paper PMC5540273 (PLoS ONE, 2017).
# Test system: T1, YSK1
# T1 construct: gene STK25
# Settings: concentration: 1 μM, replicates: in singlicate; n = 1
# 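Note: KINOMEscan kinase panel screen.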
row,Compound,%Inh [%]
1,Nc1ncnc2[nH]c(-c3ccccc3)nc12 [AH5015],0
2,Cc1cc(-c2ccc3c(c2)CC[C@@H](N[C@@H](C)c2ccccc2)C3)cnc1N.Cl [GW412617],0
3,Cc1ccc(-c2cc(-c3c[nH]nc3-c3ccccn3)ccn2)cc1 [GW684088],10
4,O=C(Nc1n[nH]c2cc(-c3cccc(F)c3F)ccc12)C1CC1 [SB-733894],0
5,O=C(Nc1ccc2c(c1)OCO2)NC1CCN(c2ccnc(Nc3ccc(F)cc3)n2)C1 (centres unmarked) [GSK1379724],0
6,O=c1cc(N2CCOCC2)nc2n(Cc3cccc(Cl)c3Cl)ccn12 [GSK2286295],8
7,COc1cccc(NC(=O)NC2CCN(c3ccnc(Nc4ccc(F)cc4)n3)C2)c1 (centres unmarked) [GSK1379721],10
8,CN(C)CCN(C)C(=O)c1cc(-c2ccncc2)c(-c2ccc(Cl)c(O)c2)o1.Cl.Cl [SB-710397],0
9,CC(C)(C)c1ccc(C(=O)Nc2cn3cc(Cl)ccc3n2)cc1,0
10,COc1cc2nccc(Nc3ccc(NC(=O)c4ccc(C)cc4)c(O)c3)c2cc1OC.Cl [GW440132],20
11,O=C1NC(=O)C(N2CCc3ccccc32)=C1c1ccccc1Cl [SB-373598],0
12,COc1cc2ncn(-c3cc(OCC4CCCO4)c(C(N)=O)s3)c2cc1OC (centres unmarked) [GSK204607],22
13,COc1cc(Nc2nccc(N3CCC(NC(=O)Nc4cc(C)ccc4C)C3)n2)cc(OC)c1OC (centres unmarked) [GSK1379762],0
14,Cl.NC(=O)c1cccc(Nc2nccc(Nc3ccc(Oc4cccc(Cl)c4)c(Cl)c3)n2)c1 [GW659008],0
15,COc1ccccc1CNC(=O)c1cc(C(=O)c2ccccc2C)c[nH]1 [GSK364507],0
16,COc1cc2ncnc(Nc3ccc4nc(-c5ccccc5)[nH]c4c3)c2cc1OC.Cl [GW282450],6
17,NC(=O)c1nnc2ccccc2c1N,2

row,Compound,%Inh [%]
1,CN1C(=O)C(Nc2ccc(Cl)c(C(=O)O)c2)=C(c2ccc(Cl)cc2)C1=O [SB-404290],0
2,Cc1cccc(-c2cc(Nc3ccncc3)c3ccccc3n2)n1 [GSK223675],8
3,Cc1ccc(NC(=O)Nc2cc(C(C)(C)C)nn2-c2ccccc2)cc1 [GSK1014915],0
4,Cn1ccc2ncnc(Oc3ccc(Nc4nc5ccccc5[nH]4)cc3)c21,0
5,CCn1c(-c2cccnc2O)nc2cnccc21 [SB-736715],0
6,COc1ccc(C2=C(Nc3cccc(C(=O)O)c3)C(=O)NC2=O)cc1 [SB-390765],0
7,Fc1cc(Cl)ccc1Nc1ccnc2cc(I)ccc12 [GW551191],0
8,CS(=O)(=O)c1ccc(-c2c(-c3ncn[nH]3)sc(N3CCOCC3)c2C#N)cc1,0
9,Cn1ccc2ncnc(Oc3ccc(NC(=O)Nc4ccccc4)cc3)c21,0
10,Cc1cccc(-c2nc(Nc3ccc4[nH]ncc4c3)c3ccccc3n2)n1 [GW857175],0
11,CC1=C(C(=O)Nc2cc3cn[nH]c3cc2F)C(c2ccc(C(F)(F)F)cc2)CC(=O)N1 (centres unmarked) [GSK429286],0
12,Cc1cccc(-c2nc(C)cc(Nc3ccncc3)n2)n1 [GSK257997],8
13,Fc1cccc(COc2nnc(-c3ccc4c(c3)CCO4)o2)c1,0
14,COc1ccc(CNC(=O)NC2CCN(c3ccnc(Nc4cc(OC)c(OC)c(OC)c4)n3)C2)cc1 (centres unmarked) [GSK1379748],9
15,O=C(Nc1n[nH]c2nc(-c3nccs3)c(Br)cc12)C1CCCC1 [SB-742609],5
16,Cc1csc(-c2nc(Nc3ccncc3)c3ccccc3n2)n1 [GW869640],0
17,O=C(Nc1n[nH]c2nc(-c3nccs3)c(Br)cc12)C1CC1 [SB-742251],9

# Test system: T2, YSK4
# T2 construct: gene MAP3K19
# Settings: concentration: 1 μM, replicates: in singlicate; n = 1
row,Compound,%Inh [%]
1,Nc1ncnc2[nH]c(-c3ccccc3)nc12 [AH5015],94.4
2,Cc1cc(-c2ccc3c(c2)CC[C@@H](N[C@@H](C)c2ccccc2)C3)cnc1N.Cl [GW412617],100
3,Cc1ccc(-c2cc(-c3c[nH]nc3-c3ccccn3)ccn2)cc1 [GW684088],2
4,O=C(Nc1n[nH]c2cc(-c3cccc(F)c3F)ccc12)C1CC1 [SB-733894],74
5,O=C(Nc1ccc2c(c1)OCO2)NC1CCN(c2ccnc(Nc3ccc(F)cc3)n2)C1 (centres unmarked) [GSK1379724],39
6,O=c1cc(N2CCOCC2)nc2n(Cc3cccc(Cl)c3Cl)ccn12 [GSK2286295],23
7,COc1cccc(NC(=O)NC2CCN(c3ccnc(Nc4ccc(F)cc4)n3)C2)c1 (centres unmarked) [GSK1379721],3
8,CN(C)CCN(C)C(=O)c1cc(-c2ccncc2)c(-c2ccc(Cl)c(O)c2)o1.Cl.Cl [SB-710397],57
9,CC(C)(C)c1ccc(C(=O)Nc2cn3cc(Cl)ccc3n2)cc1,5
10,COc1cc2nccc(Nc3ccc(NC(=O)c4ccc(C)cc4)c(O)c3)c2cc1OC.Cl [GW440132],9
11,O=C1NC(=O)C(N2CCc3ccccc32)=C1c1ccccc1Cl [SB-373598],0
12,COc1cc2ncn(-c3cc(OCC4CCCO4)c(C(N)=O)s3)c2cc1OC (centres unmarked) [GSK204607],53
13,COc1cc(Nc2nccc(N3CCC(NC(=O)Nc4cc(C)ccc4C)C3)n2)cc(OC)c1OC (centres unmarked) [GSK1379762],27
14,Cl.NC(=O)c1cccc(Nc2nccc(Nc3ccc(Oc4cccc(Cl)c4)c(Cl)c3)n2)c1 [GW659008],0
15,COc1ccccc1CNC(=O)c1cc(C(=O)c2ccccc2C)c[nH]1 [GSK364507],28
16,COc1cc2ncnc(Nc3ccc4nc(-c5ccccc5)[nH]c4c3)c2cc1OC.Cl [GW282450],35
17,NC(=O)c1nnc2ccccc2c1N,88

row,Compound,%Inh [%]
1,CN1C(=O)C(Nc2ccc(Cl)c(C(=O)O)c2)=C(c2ccc(Cl)cc2)C1=O [SB-404290],4
2,Cc1cccc(-c2cc(Nc3ccncc3)c3ccccc3n2)n1 [GSK223675],13
3,Cc1ccc(NC(=O)Nc2cc(C(C)(C)C)nn2-c2ccccc2)cc1 [GSK1014915],19
4,Cn1ccc2ncnc(Oc3ccc(Nc4nc5ccccc5[nH]4)cc3)c21,14
5,CCn1c(-c2cccnc2O)nc2cnccc21 [SB-736715],0
6,COc1ccc(C2=C(Nc3cccc(C(=O)O)c3)C(=O)NC2=O)cc1 [SB-390765],0
7,Fc1cc(Cl)ccc1Nc1ccnc2cc(I)ccc12 [GW551191],49
8,CS(=O)(=O)c1ccc(-c2c(-c3ncn[nH]3)sc(N3CCOCC3)c2C#N)cc1,18
9,Cn1ccc2ncnc(Oc3ccc(NC(=O)Nc4ccccc4)cc3)c21,93.1
10,Cc1cccc(-c2nc(Nc3ccc4[nH]ncc4c3)c3ccccc3n2)n1 [GW857175],19
11,CC1=C(C(=O)Nc2cc3cn[nH]c3cc2F)C(c2ccc(C(F)(F)F)cc2)CC(=O)N1 (centres unmarked) [GSK429286],9
12,Cc1cccc(-c2nc(C)cc(Nc3ccncc3)n2)n1 [GSK257997],0
13,Fc1cccc(COc2nnc(-c3ccc4c(c3)CCO4)o2)c1,31
14,COc1ccc(CNC(=O)NC2CCN(c3ccnc(Nc4cc(OC)c(OC)c(OC)c4)n3)C2)cc1 (centres unmarked) [GSK1379748],13
15,O=C(Nc1n[nH]c2nc(-c3nccs3)c(Br)cc12)C1CCCC1 [SB-742609],62
16,Cc1csc(-c2nc(Nc3ccncc3)c3ccccc3n2)n1 [GW869640],38
17,O=C(Nc1n[nH]c2nc(-c3nccs3)c(Br)cc12)C1CC1 [SB-742251],95.4
